In ChEMBL document CHEMBL3988442, “University of Dundee, Small-Polar-MMV Screening Library” (2021):
For some assays here: Results with a measured potency or affinity are listed apart.

Legend:
Design in all cases: scale not given: direction of the effect not stated beside the values
[1] = target: Protein translocase subunit SecA (Escherichia coli (strain K12)) (UniProt P10408); experiment: Assay to Identify E. coli SecA ATPase Inhibitors; format: functional; conditions: 30 µM
[2] = target: T1, Ubiquitin-activating enzyme e1, putative (Leishmania donovani (strain BPK282A1)) (UniProt E9BSI1); experiment: Leishmania donovani Ubiquitin Activating Enzyme (LdE1); format: functional; conditions: 30 µM
T1 sequence (whole entry): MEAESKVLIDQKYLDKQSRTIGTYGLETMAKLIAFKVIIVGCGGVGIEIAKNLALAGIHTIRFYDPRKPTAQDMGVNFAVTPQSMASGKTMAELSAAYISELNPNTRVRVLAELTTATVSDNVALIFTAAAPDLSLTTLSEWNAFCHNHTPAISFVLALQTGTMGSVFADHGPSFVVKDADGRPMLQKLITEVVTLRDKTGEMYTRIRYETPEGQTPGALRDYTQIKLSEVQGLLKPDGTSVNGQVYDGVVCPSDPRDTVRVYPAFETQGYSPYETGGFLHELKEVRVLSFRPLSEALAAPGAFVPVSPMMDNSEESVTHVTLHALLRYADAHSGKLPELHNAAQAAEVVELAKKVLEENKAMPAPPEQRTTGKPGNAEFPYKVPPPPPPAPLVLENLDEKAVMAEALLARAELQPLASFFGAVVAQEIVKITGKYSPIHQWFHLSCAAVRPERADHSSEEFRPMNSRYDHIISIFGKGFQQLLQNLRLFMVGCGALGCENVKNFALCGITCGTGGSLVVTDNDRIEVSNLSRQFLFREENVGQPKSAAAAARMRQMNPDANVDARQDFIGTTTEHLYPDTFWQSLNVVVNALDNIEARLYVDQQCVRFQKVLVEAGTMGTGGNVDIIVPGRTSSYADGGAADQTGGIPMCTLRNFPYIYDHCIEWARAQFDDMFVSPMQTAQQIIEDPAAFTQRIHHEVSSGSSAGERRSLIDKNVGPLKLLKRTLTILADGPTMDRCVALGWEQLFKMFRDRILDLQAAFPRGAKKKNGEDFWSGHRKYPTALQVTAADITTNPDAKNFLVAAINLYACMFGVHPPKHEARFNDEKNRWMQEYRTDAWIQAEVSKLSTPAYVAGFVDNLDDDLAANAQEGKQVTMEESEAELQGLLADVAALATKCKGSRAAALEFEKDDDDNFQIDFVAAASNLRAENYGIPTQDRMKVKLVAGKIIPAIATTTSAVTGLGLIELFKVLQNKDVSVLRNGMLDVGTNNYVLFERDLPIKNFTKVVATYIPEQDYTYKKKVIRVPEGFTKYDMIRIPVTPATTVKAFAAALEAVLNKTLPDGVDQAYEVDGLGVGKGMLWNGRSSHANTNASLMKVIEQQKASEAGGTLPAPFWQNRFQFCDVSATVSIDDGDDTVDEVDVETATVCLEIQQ

[3] = target: AMP-activated protein kinase, AMPK (Homo sapiens) (UniProt P54646+O43741+P54619+Q9UGJ0+Q9Y478+Q13131+Q9UGI9); experiment: AMP-dependent Kinase enzyme assay. An in vitro enzyme assay that detects ADP turnover that is directly proportional to AMPK activity. This uses naive AMPK that is activated during the assay with MK-8722; format: functional; conditions: 30 µM
[4] = target: Sialic acid-binding Ig-like lectin 9 (Homo sapiens) (UniProt Q9Y336); experiment: Hs-Siglec9 ALPHAscreen SOP 20170721; conditions: 10 µM
Sequence of Sialic acid-binding Ig-like lectin 9 (Homo sapiens) (Q9Y336 whole entry): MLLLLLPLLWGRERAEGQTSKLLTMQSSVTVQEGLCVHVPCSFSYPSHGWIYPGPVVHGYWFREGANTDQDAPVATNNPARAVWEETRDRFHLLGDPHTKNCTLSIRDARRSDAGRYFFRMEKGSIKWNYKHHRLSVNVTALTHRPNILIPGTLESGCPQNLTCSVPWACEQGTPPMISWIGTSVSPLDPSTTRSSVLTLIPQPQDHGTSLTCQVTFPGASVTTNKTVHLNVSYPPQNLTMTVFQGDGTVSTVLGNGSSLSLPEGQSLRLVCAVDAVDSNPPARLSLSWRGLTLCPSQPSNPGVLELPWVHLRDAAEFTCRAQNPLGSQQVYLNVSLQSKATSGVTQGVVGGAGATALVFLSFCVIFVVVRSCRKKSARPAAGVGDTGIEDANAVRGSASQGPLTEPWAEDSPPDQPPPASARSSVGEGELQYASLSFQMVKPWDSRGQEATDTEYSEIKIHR

[5] = test system: Trypanosoma cruzi; experiment: Trypanosoma cruzi phosphomannomutase and mannose-1-phosphate guanylyltransferase assay; format: functional; conditions: 10 µM
[6] = target: T2, Arginase-2, mitochondrial (Homo sapiens) (UniProt P78540); experiment: in vitro enzyme assay to detect the production of urea directly proportional to the activity of Arginase II; format: functional; conditions: 33.3 µM; note: in the data most compounds retested in dose-response had high values
T2 sequence (whole entry): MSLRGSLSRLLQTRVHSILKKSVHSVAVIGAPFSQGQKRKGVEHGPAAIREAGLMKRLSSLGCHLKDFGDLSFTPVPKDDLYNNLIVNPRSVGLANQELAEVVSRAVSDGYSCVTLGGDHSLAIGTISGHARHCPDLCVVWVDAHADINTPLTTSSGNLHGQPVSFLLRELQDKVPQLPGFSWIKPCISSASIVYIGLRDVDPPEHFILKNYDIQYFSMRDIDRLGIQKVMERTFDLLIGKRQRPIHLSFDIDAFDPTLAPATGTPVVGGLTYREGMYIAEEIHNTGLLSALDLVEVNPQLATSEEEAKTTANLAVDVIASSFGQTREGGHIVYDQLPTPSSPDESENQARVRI

[7] = target: T3, Proteasome subunit beta (Trypanosoma cruzi) (UniProt O96673); experiment: Trypanosoma cruzi proteasome chymotrypsin-like activity (TcProtChymo) assay.; note: in the data most compounds retested in dose-response had high values; format: functional; conditions: 9.37 µM
T3 sequence (whole entry): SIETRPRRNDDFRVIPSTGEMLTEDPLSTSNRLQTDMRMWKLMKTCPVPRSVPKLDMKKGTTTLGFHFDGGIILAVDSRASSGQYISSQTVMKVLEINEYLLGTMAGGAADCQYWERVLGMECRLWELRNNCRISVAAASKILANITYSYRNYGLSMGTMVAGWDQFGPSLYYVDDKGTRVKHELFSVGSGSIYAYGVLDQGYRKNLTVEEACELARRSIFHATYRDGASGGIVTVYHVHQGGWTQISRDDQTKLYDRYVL

[8] = species on record: Homo sapiens; experiment: To identify inhibition of the IFN signalling (Jak-Stat) pathway via expression of an eGFP reporter gene under the control of an IFN-stimulated response element (ISRE) containing MxA promoter.; format: functional; conditions: 30 µM
[9] = target: T4, Tyrosyl-tRNA synthetase, putative (Trypanosoma cruzi (strain CL Brener)) (UniProt Q4DSP6); experiment: Trypanosoma cruzi tyrosyl tRNA synthetase (TcYRS) _High Tyrosine SOP; format: functional; conditions: 30 µM; note: in the data most compounds retested in dose-response had high values
T4 sequence (whole entry): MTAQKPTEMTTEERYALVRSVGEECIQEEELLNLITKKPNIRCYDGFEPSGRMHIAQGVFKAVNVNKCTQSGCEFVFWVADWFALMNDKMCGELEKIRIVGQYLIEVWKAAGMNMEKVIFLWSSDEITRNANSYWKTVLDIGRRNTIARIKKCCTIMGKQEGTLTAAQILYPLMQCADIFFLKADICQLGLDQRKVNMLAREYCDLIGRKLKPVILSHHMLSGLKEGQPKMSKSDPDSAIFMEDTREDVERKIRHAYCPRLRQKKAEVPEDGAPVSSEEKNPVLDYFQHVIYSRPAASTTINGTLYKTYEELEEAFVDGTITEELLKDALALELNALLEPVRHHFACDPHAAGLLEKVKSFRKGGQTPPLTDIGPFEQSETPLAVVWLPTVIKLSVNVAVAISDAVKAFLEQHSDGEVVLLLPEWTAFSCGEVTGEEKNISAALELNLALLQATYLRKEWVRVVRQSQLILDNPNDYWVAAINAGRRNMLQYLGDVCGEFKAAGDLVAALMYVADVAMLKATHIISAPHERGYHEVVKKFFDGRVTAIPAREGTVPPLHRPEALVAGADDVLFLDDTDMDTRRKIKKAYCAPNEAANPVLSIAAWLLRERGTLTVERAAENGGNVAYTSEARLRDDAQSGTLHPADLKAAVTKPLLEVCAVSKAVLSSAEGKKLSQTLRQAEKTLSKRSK

[10] = target: T4, Tyrosyl-tRNA synthetase, putative (Trypanosoma cruzi (strain CL Brener)); experiment: Trypanosoma cruzi tyrosyl tRNA synthetase (TcYRS) SOP; format: functional; conditions: 30 µM
[11] = target: Chromo domain-containing protein 1 (Saccharomyces cerevisiae (strain ATCC 204508 / S288c) (Baker's yeast)) (UniProt P32657); experiment: ScCHD-1 Enzyme Inhibition Assay; format: functional; conditions: 30 µM; note: in the data most compounds retested in dose-response had high values
Sequence of Chromo domain-containing protein 1 (Saccharomyces cerevisiae (strain ATCC 204508 / S288c) (Baker's yeast)) (P32657 whole entry, the tested form may be a part): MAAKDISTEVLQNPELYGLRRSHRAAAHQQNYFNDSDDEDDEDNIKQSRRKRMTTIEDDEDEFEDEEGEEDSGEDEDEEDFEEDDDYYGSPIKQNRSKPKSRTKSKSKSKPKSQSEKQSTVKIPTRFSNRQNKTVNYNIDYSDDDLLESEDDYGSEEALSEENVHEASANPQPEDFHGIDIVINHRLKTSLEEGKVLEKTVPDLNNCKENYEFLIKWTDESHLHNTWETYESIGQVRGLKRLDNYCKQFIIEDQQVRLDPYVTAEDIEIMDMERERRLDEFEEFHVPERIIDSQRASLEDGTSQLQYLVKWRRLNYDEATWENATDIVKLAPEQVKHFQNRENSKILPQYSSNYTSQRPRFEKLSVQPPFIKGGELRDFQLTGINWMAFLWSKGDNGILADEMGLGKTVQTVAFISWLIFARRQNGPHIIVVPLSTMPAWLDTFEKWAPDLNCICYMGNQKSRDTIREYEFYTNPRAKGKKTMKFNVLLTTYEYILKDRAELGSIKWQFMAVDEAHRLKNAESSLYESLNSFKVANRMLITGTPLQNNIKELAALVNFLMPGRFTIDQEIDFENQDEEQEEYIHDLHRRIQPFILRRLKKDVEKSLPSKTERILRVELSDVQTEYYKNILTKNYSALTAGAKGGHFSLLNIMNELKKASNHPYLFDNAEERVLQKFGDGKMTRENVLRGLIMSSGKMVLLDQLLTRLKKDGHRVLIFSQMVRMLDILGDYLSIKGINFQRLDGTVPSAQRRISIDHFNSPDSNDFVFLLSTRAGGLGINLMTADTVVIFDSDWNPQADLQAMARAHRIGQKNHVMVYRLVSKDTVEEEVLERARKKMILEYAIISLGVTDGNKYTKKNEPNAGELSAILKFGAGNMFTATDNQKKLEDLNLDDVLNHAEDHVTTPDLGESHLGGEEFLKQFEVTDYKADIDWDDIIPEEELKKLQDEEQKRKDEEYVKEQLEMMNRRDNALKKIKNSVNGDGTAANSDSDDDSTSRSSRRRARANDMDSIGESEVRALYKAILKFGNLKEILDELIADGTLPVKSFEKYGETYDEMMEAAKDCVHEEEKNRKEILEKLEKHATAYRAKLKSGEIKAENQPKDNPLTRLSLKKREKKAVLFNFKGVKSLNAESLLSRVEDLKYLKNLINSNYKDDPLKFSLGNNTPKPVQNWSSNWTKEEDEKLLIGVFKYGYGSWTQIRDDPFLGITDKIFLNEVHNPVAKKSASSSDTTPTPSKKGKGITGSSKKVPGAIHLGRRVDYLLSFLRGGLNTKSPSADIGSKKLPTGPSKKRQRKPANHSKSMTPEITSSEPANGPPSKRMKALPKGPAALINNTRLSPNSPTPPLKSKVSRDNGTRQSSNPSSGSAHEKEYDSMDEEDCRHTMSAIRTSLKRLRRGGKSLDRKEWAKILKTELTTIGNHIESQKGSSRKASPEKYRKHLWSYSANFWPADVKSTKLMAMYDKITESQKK

Sequence of Protein translocase subunit SecA (Escherichia coli (strain K12)) (P10408 whole entry): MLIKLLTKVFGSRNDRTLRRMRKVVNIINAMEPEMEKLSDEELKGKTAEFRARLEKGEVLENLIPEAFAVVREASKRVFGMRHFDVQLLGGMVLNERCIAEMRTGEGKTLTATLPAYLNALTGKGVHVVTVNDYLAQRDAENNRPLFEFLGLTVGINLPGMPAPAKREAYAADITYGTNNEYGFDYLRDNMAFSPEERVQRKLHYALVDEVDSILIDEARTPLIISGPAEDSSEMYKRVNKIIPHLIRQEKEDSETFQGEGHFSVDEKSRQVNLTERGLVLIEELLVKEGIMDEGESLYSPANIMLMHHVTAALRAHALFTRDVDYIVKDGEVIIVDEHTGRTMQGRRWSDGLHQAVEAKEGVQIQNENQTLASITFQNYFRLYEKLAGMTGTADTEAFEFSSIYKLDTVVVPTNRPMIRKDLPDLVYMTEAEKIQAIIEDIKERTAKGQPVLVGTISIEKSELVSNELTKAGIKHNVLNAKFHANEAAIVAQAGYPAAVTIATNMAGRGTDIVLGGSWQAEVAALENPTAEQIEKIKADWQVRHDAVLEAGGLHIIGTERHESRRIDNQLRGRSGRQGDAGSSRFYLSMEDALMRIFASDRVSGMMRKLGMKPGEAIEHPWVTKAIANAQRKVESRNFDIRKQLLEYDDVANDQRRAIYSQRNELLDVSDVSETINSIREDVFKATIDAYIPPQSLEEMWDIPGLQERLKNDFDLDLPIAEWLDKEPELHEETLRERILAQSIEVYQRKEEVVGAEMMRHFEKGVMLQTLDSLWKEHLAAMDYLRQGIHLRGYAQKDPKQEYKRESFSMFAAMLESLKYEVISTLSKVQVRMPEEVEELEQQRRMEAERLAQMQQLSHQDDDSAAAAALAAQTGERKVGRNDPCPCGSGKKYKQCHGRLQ

| SMILES | Percent Effect [1] [%] | Percent Effect [2] [%] | Percent Effect [3] [%] | Percent Effect [4] [%] | Percent Effect [5] [%] | Percent Effect [6] [%] | Percent Effect [7] [%] | Percent Effect [8] [%] | Percent Effect [9] [%] | Percent Effect [10] [%] | Percent Effect [11] [%] |
| --- | --- | --- | --- | --- | --- | --- | --- | --- | --- | --- | --- |
| O=C(NCc1cc[nH]n1)N1CCCCC(N2CCCC2)C1 (configuration not stated) | -3.54 | -10.5 | -9.14 | 11.7 | 6.44 | 2.16 | 1.27 | 7.32 | 7.39 | 23.5 | 3.8 |
| OC(COCc1ccc(Cl)cc1)CN1CCC(c2ccn[nH]2)CC1 (configuration not stated) | -3.72 | 20.2 | -9.18 | -2.48 | 7.27 | -3.04 | 3.03 | -5.57 | 5.42 | 26.6 | -7.16 |
| Cn1ccnc1-c1cccc(NC(=O)NCCN2CCOCC2)c1 | -4.99 | 15.3 | -5.8 | 16.5 | 4.57 | 16.3 | 10.9 | 9.44 | 5.26 | 10.3 | -4.33 |
| Cc1nc(C)n(CC2CCCN2CCOc2ccc(C#N)cc2)n1 (configuration not stated) | -3.7 | 2.53 | -2.42 | 10.4 | 7.27 | 1.9 | 1.06 | 17.9 | 6.4 | 11.4 | -5.17 |
| CCOc1ccccc1-c1noc(CN(C)Cc2cnn(C)c2)n1 | 1.46 | 8.11 | -5.04 | 7.46 | -2.12 | -4.76 | 11.9 | 4.5 | 4.76 | 9.76 | -1.75 |
| O=C(c1ccoc1)N1CC[C@@H]2[C@H]1CCC(=O)N2c1ccccc1 | -4.24 | 10.7 | 10.1 | -2.97 | -1.97 | -1.63 | 5.02 | 10.8 | 9.57 | 14.1 | -0.93 |
| Cc1ccc(F)cc1NC(=O)NCC(C)N1CCOCC1 (configuration not stated) | -1.78 | 18.9 | 0.541 | -0.431 | 0.391 | 1.25 | 9.55 | 14.3 | 11.9 | 18.3 | 3.74 |
| COCCOc1ncccc1C(=O)Nc1ccc(-n2cncn2)c(F)c1 | -2.86 | 10.5 | 0.415 | 9.57 | 0 | 0 | 17.5 | -26.4 | 7.35 | 12.2 | -9.99 |
| O=C1CCSCC(C(=O)N2CCN(C3CCCCC3)CC2)N1 (configuration not stated) | -2.82 | 0 | -2.68 | -4.3 | 0.979 | 3.64 | 2.48 | -1.47 | 5.38 | 12.5 | -0.805 |
| Cc1csc(N2CCN(CC(=O)Nc3c(C)n[nH]c3C)CC2C)n1 (configuration not stated) | -1.64 | 21.6 | -4.71 | -7.72 | -2.88 | -3.51 | 15.4 | 5.89 | 3.96 | 13.4 | -4.83 |
| Cc1cc(N2CCN(Cc3ccccc3)CC(O)C2)cc(C)n1 (configuration not stated) | -7.08 | -2.7 | 1.17 | 11.4 | -1.74 | -3.81 | 2.07 | 20.1 | -0.529 | 4.88 | -1.99 |
| Cc1ccc(CN2CCc3c(C(=O)N(C)C)nn(C)c3C2)s1 | -1.04 | 8.22 | -3.87 | 6.86 | 5.95 | 0 | 18.6 | 6.25 | 8.33 | 11.1 | -4.79 |
| CCc1nnsc1C(=O)N1CCCN(Cc2cnn(C)c2)CC1 | -0.656 | -2.6 | -0.0421 | -5.43 | 7.74 | -0.21 | -1.05 | -10.1 | 0.952 | 2.35 | -0.342 |
| COc1cccc(C(=O)NS(=O)(=O)c2cccc(C#N)c2)c1OC | -5.72 | 10.8 | -6.64 | 1.98 | 1.58 | 2.4 | -0.539 | 0.367 | 1.98 | 13.4 | 3.98 |
| CCc1nc(CC(=O)NCC(Cc2ccc(F)cc2)C(N)=O)cs1 (configuration not stated) | -8.91 | 5.26 | -6.2 | 10.1 | 7.89 | -3.55 | -2.21 | 11.5 | 4.25 | 13 | -14.4 |
| CCc1nnc2n1CCN(CC(=O)Nc1cc(C(C)(C)C)nn1C)C2 | -1.62 | 5.26 | 1.91 | 0.565 | -3.38 | 4.6 | 2.17 | 2.83 | 3.43 | 9.76 | 2.88 |
| Cc1cc(C)c(CNC(=O)N(C)CC2CCCCO2)c(=O)[nH]1 (configuration not stated) | -3.05 | 7.89 | 2.98 | -2.11 | -8.84 | 3.06 | 14.2 | 30.1 | 4.41 | 9.76 | -2.04 |
| CCCN1CC(C(=O)Nc2ccccn2)CC1=O (configuration not stated) | 0.0255 | 0 | -0.466 | 5.93 | 4.83 | 12.4 | 9.31 | 15.4 | 2.65 | 7.32 | -4.7 |
| CN1CCN(C2CCN(CC(=O)NCC(F)(F)F)CC2)C1=O | -6.45 | 15.2 | -9.09 | 10.9 | 7.46 | -3.8 | 5.32 | -11.8 | 3.45 | 13.9 | -3.32 |
| CC(C)(C)C(=O)N1CCC(c2nc(O)cc(-c3ccccn3)n2)CC1 | -0.499 | 12.2 | 8.91 | -7.12 | -0.79 | -5.34 | 12 | 11.1 | 2.15 | 1.3 | -8.6 |
| Cc1nc(C2CCCN2C(=O)c2cnns2)no1 (configuration not stated) | -3.1 | 13.2 | 3.2 | 4.23 | -0.564 | 9.96 | 12.9 | 3.69 | 5.39 | 17.1 | -6.62 |
| CCc1cnc2c(c1NCc1ccncc1)c(=O)n(C)c(=O)n2C | 0.985 | 8.22 | -0.992 | -0.488 | -4.5 | 5 | 13.1 | 14.7 | 6.45 | 10 | -4.37 |
